Cytotoxicity call data for 62 compounds are collected here from the antibiotic and cytotoxicity screens of Wong et al. (2023).

Among all 39,000 compounds or so, about 3,300 (8.5%) were called active. For the sample, actives were picked, then their nearest neighbours and some compounds at random.

The assay has as its system HepG2. The assay can be described thus: cytotoxicity call (relative viability < 0.9). The following applies: 10 µM.
Turning to `Cc1noc(C)c1S(=O)(=O)N(C)C[C@H]1OCCCC[C@H](C)Oc2ccc(NS(C)(=O)=O)cc2C(=O)N([C@@H](C)CO)C[C@@H]1C`, the cytotoxicity call was “inactive”.
Take `COc1ccc(CN(C)C[C@@H]2Oc3ccc(NC(=O)Nc4cccc5ccccc45)cc3C(=O)N([C@H](C)CO)C[C@@H]2C)cc1`: the cytotoxicity call was “inactive”.
Regarding `C[C@@H]1CN([C@@H](C)CO)C(=O)c2cc(NC(=O)Cc3ccccc3)ccc2O[C@@H]1CN(C)Cc1ccc(C(F)(F)F)cc1`, the cytotoxicity call was “inactive”.
With `Cc1noc(C)c1NC(=O)Nc1ccc2c(c1)CC(=O)N([C@@H](C)CO)C[C@@H](C)[C@@H](CN(C)CC1CC1)O2`, the cytotoxicity call is “inactive”.
Turning to `C[C@@H]1CCCCO[C@H](CN(C)Cc2ccc(C(F)(F)F)cc2)[C@H](C)CN([C@@H](C)CO)C(=O)c2cc(NC(=O)Nc3ccc(C(F)(F)F)cc3)ccc2O1`, the cytotoxicity call is “active”.
In the case of `O=C(C[C@H]1C[C@@H]2c3cc(NC(=O)Cc4ccncc4)ccc3O[C@@H]2[C@@H](CO)O1)NCc1ccc2c(c1)OCO2`, the cytotoxicity call was “inactive”.
Under `Cc1noc(C)c1NC(=O)N(C)C[C@H]1Oc2ccc(NS(C)(=O)=O)cc2CC(=O)N([C@@H](C)CO)C[C@@H]1C` stands “inactive”; under `C[C@@H]1CCCCO[C@H](CN(C)Cc2ccc(Cl)c(Cl)c2)[C@@H](C)CN([C@H](C)CO)C(=O)c2cc(NC(=O)c3ccccc3)ccc2O1`, “inactive”; under `C[C@H](O)C#Cc1ccc2c(c1)O[C@H](CN(C)C(=O)CN(C)C)[C@@H](C)CN([C@@H](C)CO)S2(=O)=O`, “inactive”.
Consider `COc1ccc(S(=O)(=O)Nc2ccc3c(c2)C(=O)N([C@@H](C)CO)C[C@H](C)[C@@H](CN(C)Cc2ccc(Cl)c(Cl)c2)OCCCC[C@@H](C)O3)cc1`, for which the cytotoxicity call was “active”.
`CO[C@@H]1CN(C)C(=O)c2cc(NS(=O)(=O)c3cn(C)cn3)ccc2OC[C@@H](C)N(CC2CC2)C[C@H]1C`: the cytotoxicity call is “inactive”.
With `CCCN(C)C[C@@H]1OCCCC[C@@H](C)Oc2ccc(NS(=O)(=O)c3ccc(Cl)cc3)cc2C(=O)N([C@H](C)CO)C[C@@H]1C` the entry was “inactive”.
For `C[C@@H]1CN([C@H](C)CO)S(=O)(=O)c2ccc(C#Cc3ccncc3)cc2O[C@@H]1CN(C)C(=O)C1CCC1`, the cytotoxicity call is “active”.
For the compound `C[C@@H]1CN([C@@H](C)CO)C(=O)c2cc(NC(=O)CCC(F)(F)F)ccc2O[C@@H](C)CCCCO[C@H]1CN(C)Cc1ccc(C(=O)O)cc1`, the cytotoxicity call was “inactive”.
Regarding `C[C@H](CO)N1C[C@H](C)[C@H](CN(C)C)Oc2cc(C#C[C@@H](C)O)ccc2S1(=O)=O`, the cytotoxicity call is “inactive”.
With `COc1cccc(-c2ccc3c(c2)O[C@@H](CN(C)C(=O)C2CC2)[C@@H](C)CN([C@H](C)CO)S3(=O)=O)c1` the entry was “inactive”; with `COc1ccc(-c2cc(=O)c3c(OC)c(OC)c(OC)c(OC)c3o2)cc1`, “inactive”; with `Cc1ccc(S(=O)(=O)Nc2ccc3c(c2)C(=O)N([C@@H](C)CO)C[C@@H](C)[C@H](CN(C)C(=O)NC2CCCCC2)OCCCC[C@H](C)O3)cc1`, “inactive”.
Take `COc1ccc(S(=O)(=O)Nc2ccc3c(c2)CC(=O)N([C@H](C)CO)C[C@@H](C)[C@@H](CN(C)Cc2ccc(Oc4ccccc4)cc2)O3)cc1`: the cytotoxicity call was “active”.
For `C[C@@H]1CCCCO[C@@H](CN(C)C(=O)Nc2ccc(F)cc2)[C@@H](C)CN([C@H](C)CO)C(=O)c2cc(NC(=O)Nc3ccc(F)cc3)ccc2O1`, the cytotoxicity call is “inactive”.
On to `Cc1noc(C)c1S(=O)(=O)N(C)C[C@H]1Oc2ccc(NC(=O)C3CC3)cc2CC(=O)N([C@@H](C)CO)C[C@@H]1C`, for which the cytotoxicity call is “inactive”.
On to `C[C@H]1CN([C@@H](C)CO)C(=O)c2cc(NC(=O)Nc3ccc(C(F)(F)F)cc3)ccc2O[C@H]1CN(C)Cc1ccc(Oc2ccccc2)cc1`, for which the cytotoxicity call was “active”.
For the compound `C[C@@H]1CN([C@@H](C)CO)C(=O)c2cc(NC(=O)Nc3ccc(F)cc3)ccc2O[C@@H](C)CCCCO[C@@H]1CN(C)Cc1ccccc1`, the cytotoxicity call is “active”.
Consider `NC1CCCCC1N.O=C1[O][Pt][O]C1=O` (configuration not stated), for which the cytotoxicity call was “active”.
In the case of `C[C@@H]1CCCCO[C@H](CN(C)C(=O)Nc2ccc(F)cc2)[C@@H](C)CN([C@@H](C)CO)C(=O)c2cc(NC(=O)NC3CCCCC3)ccc2O1`, the cytotoxicity call is “inactive”.
For the compound `C[C@@H]1CCCCO[C@@H](CN(C)S(=O)(=O)c2ccc(Cl)cc2)[C@H](C)CN([C@@H](C)CO)C(=O)c2cc(NC(=O)c3ccncc3)ccc2O1`, the cytotoxicity call is “inactive”.
Consider `COc1ccc(S(=O)(=O)Nc2ccc3c(c2)C(=O)N([C@H](C)CO)C[C@@H](C)[C@@H](CN(C)S(=O)(=O)c2ccc(OC)cc2)O3)cc1`, for which the cytotoxicity call was “inactive”.
Consider `Cc1noc(C)c1NC(=O)N(C)C[C@H]1OCCCC[C@@H](C)Oc2ccc(NC(=O)Nc3ccccc3)cc2C(=O)N([C@@H](C)CO)C[C@H]1C`, for which the cytotoxicity call was “inactive”.
As for `O=C(O)c1ccc(N[C@@H]2O[C@H](CO)[C@@H](O)[C@H](O)[C@H]2O)cc1`, the cytotoxicity call was “inactive”.
Under `C[C@@H]1CCCCO[C@@H](CN(C)C(=O)Nc2ccccc2)[C@H](C)CN([C@H](C)CO)C(=O)c2cc(NC(=O)C3CCCCC3)ccc2O1` stands “inactive”; under `CC(=O)N1CC(=O)N(c2cnn(C)c2)C[C@]12CCN(C(=O)c1cnc(C)cn1)C2`, “inactive”; under `COc1ccc(NC(=O)N(C)C[C@H]2Oc3ncc(C#C[C@H](C)O)cc3C(=O)N([C@@H](C)CO)C[C@H]2C)cc1`, “inactive”.
As for `Cc1ccc(Nc2c(-c3ccccc3)nc3ccccn23)cc1`, the cytotoxicity call was “inactive”.
As for `COC(=O)c1c(CC[C@@H](CO)NC(=O)N2CCC[C@H]2Cn2cc(-c3ccccn3)nn2)oc(C(C)=O)c1C(=O)OC`, the cytotoxicity call was “inactive”.
With `COCCOC(=O)N1C(=O)[C@@]2(c3ccccc31)[C@H](C(=O)N1CCCCCCC1)[C@H]1C(=O)O[C@H](c3ccccc3)[C@H](c3ccccc3)N1[C@@H]2c1ccccc1OCCO`, the cytotoxicity call was “inactive”.
As to `COc1ccc2c3c([nH]c2c1)[C@H](CO)N(C[C@]13CCN(CC1)CC1CCCC1)C(=O)Nc1cccc(c1)F`, the cytotoxicity call was “active”.
As to `O=C(C[C@H]1C[C@H]2c3cc(NC(=O)Cc4ccncc4)ccc3O[C@H]2[C@@H](CO)O1)NCc1cc(F)ccc1F`, the cytotoxicity call was “inactive”.
Under `C[C@H](CO)N1C[C@H](C)[C@@H](CN(C)C(=O)Nc2ccc(F)cc2)Oc2c(NC(=O)c3nc4ccccc4s3)cccc2C1=O` stands “inactive”; under `C[C@@H]1CN([C@@H](C)CO)C(=O)c2cc(NC(=O)Cc3cn(C)c4ccccc34)ccc2O[C@@H]1CN(C)C(=O)Nc1cccc2ccccc12`, “active”.
Consider `COc1ccc(CN(C)C[C@@H]2OCCCC[C@@H](C)Oc3ccc(NC(=O)Nc4ccc(C(F)(F)F)cc4)cc3C(=O)N([C@@H](C)CO)C[C@H]2C)cc1`, for which the cytotoxicity call is “active”.
Take `COc1ccc(NC(=O)Nc2ccc3c(c2)C(=O)N([C@@H](C)CO)C[C@H](C)[C@H](CN(C)Cc2ccc(-c4ccccc4)cc2)O3)cc1`: the cytotoxicity call was “inactive”.
As to `C[C@@H]1CN([C@@H](C)CO)C(=O)c2cccc(NC(=O)c3ccncc3)c2O[C@H]1CN(C)Cc1ccc(Oc2ccccc2)cc1`, the cytotoxicity call was “inactive”.
For the compound `C[C@@H]1CN([C@@H](C)CO)C(=O)c2cc(NC(=O)CCCCCC(=O)Nc3ccccc3N)ccc2O[C@@H](C)CCCCO[C@@H]1CN(C)CC1CCCCC1`, the cytotoxicity call was “inactive”.
For the compound `COc1ccc(NC(=O)Nc2ccc3c(c2)C(=O)N([C@@H](C)CO)C[C@@H](C)[C@@H](CN(C)C(=O)C2CCCCC2)OCCCC[C@H](C)O3)cc1`, the cytotoxicity call is “inactive”.
`C[C@H]1CN([C@@H](C)CO)S(=O)(=O)c2ccc(C#CCC3CCCC3)cc2O[C@@H]1CN(C)C(=O)CN(C)C`: the cytotoxicity call is “inactive”.
With `CS(=O)(=O)NCc1nnnn1-c1ccc(F)c(F)c1` the entry was “inactive”; with `COc1ccc(S(=O)(=O)N(C)C[C@@H]2OCCCC[C@@H](C)Oc3ccc(NS(=O)(=O)c4ccc(Cl)cc4)cc3C(=O)N([C@@H](C)CO)C[C@@H]2C)cc1`, “inactive”; with `C[C@H](CO)N1C[C@H](C)[C@@H](CN(C)C(=O)Nc2cccc3ccccc23)OCCCC[C@H](C)Oc2ccc(NC(=O)Cc3ccccc3)cc2C1=O`, “inactive”.
On to `Cc1ccc(S(=O)(=O)Nc2ccc3c(c2)CC(=O)N([C@H](C)CO)C[C@H](C)[C@H](CN(C)S(=O)(=O)c2ccccc2)O3)cc1`, for which the cytotoxicity call was “inactive”.
`NC(=O)CSc1nc(N)cc(N)n1`: the cytotoxicity call is “inactive”.
Consider `C[C@@H]1CN([C@@H](C)CO)C(=O)c2cccc(NC(=O)CCCCCC(=O)Nc3ccccc3N)c2O[C@@H]1CN(C)Cc1ccccc1`, for which the cytotoxicity call was “inactive”.
As to `C[C@H](CO)N1C[C@H](C)[C@@H](CN(C)Cc2ccc(Cl)c(Cl)c2)OCCCC[C@H](C)Oc2ccc(NS(=O)(=O)c3cccs3)cc2C1=O`, the cytotoxicity call is “inactive”.
Under `CC(C)NCC(O)COc1ccc(COCCOC(C)C)cc1.O=C(O)C=CC(=O)O` (configuration not stated) stands “inactive”; under `COc1cccc(S(=O)(=O)N(C)C[C@H]2Oc3ncc(C#CCC(C)C)cc3C(=O)N([C@@H](C)CO)C[C@H]2C)c1`, “inactive”; under `COc1ccc(S(=O)(=O)Nc2ccc3c(c2)C(=O)N([C@H](C)CO)C[C@@H](C)[C@H](CN(C)C(=O)Nc2ccc(C(F)(F)F)cc2)OCCCC[C@H](C)O3)cc1`, “inactive”.
As to `C[C@@H]1CN([C@@H](C)CO)C(=O)c2cc(NC(=O)C3CCCCC3)ccc2O[C@@H](C)CCCCO[C@@H]1CN(C)CC1CCCCC1`, the cytotoxicity call was “inactive”.
For the compound `COC(=O)c1c2oc(c1C(=O)OC)C(=O)N[C@H](Cc1ccccc1)Cn1cc(nn1)CNC(=O)[C@@H](Cc1ccccc1)NC(=O)N[C@@H](COC(=O)NCCCCCC(=O)NO)CC2`, the cytotoxicity call is “inactive”.
With `COCC(=O)Nc1ccc2c(c1)OC[C@H](C)N(C(=O)Cc1ccccn1)C[C@H](C)[C@H](OC)CN(C)C2=O` the entry was “inactive”; with `Cc1ccc(S(=O)(=O)N2C[C@H](O)COC[C@H]3O[C@H](CC(=O)NCCCN(C)C)CC[C@@H]32)cc1`, “inactive”.
With `C[C@@H]1CCCCO[C@H](CN(C)C(=O)Nc2ccc(C(F)(F)F)cc2)[C@H](C)CN([C@H](C)CO)C(=O)c2cc(NS(=O)(=O)c3ccccc3)ccc2O1` the entry was “active”; with `CCn1cc(-c2ccc3ccccc3n2)c(=S)c2ccccc21`, “active”; with `Cc1ccc(S(=O)(=O)N(C)C[C@H]2OCCCC[C@@H](C)Oc3ccc(NS(=O)(=O)c4ccc(Cl)cc4)cc3C(=O)N([C@H](C)CO)C[C@H]2C)cc1`, “inactive”.
